# Results: PubChem BioAssay AID1159580 (chemical genetic matrix, 2015)
# The campaign covered roughly 5,500 compounds. About 2,000 (36%) were called active. Not shown: some 18% with an inconclusive outcome. This is one part of the list. A number with no mark means an inactive call. No stated cut-off is given here; in the data, active means normalized growth mostly below about 0.91 (no sharp cut-off); inconclusive means no clear call, values can overlap the other calls; inactive means mostly above about 0.92.
# Assay: chemical genetic growth profiling, strain panel (AID 1159580);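 further: tested at 20 µM; growth read once vehicle control cultures reached saturation at 30 °C; 1 = growth at the plate median or of vehicle wells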
# Details: growth OD
smiles,measurement,setting,value
OC[C@H]1O[C@@](CO)(O[C@@H]2O[C@H](CO)[C@@H](O)[C@H](O)[C@H]2O)[C@@H](O[C@@H]2O[C@H](CO)[C@@H](O)[C@H](O)[C@H]2O)[C@@H]1O,normalized growth,"S. cerevisiae deletion strains, locus YJR043C, strain POL32, stronger effect = lower value",1.04
same,normalized growth,"S. cerevisiae deletion strains, locus YJR066W, strain TOR1, stronger effect = lower value",0.956
same,normalized growth,"S. cerevisiae deletion strains, locus YKL009W, strain mrt4, stronger effect = lower value",1.03
same,normalized growth,"S. cerevisiae deletion strains, locus YKL068W, stronger effect = lower value",0.997
same,normalized growth,"S. cerevisiae deletion strains, locus YKL085W, strain MDH1 (second series), stronger effect = lower value",1.01
same,normalized growth,"S. cerevisiae deletion strains, locus YKL085W, strain MDH1, stronger effect = lower value",1.01
same,normalized growth,"S. cerevisiae deletion strains, locus YKL160W, strain elf1, stronger effect = lower value",1.02
same,normalized growth,"S. cerevisiae deletion strains, locus YKR001C, strain vps1, stronger effect = lower value",1.11 [resistant] (active)
same,normalized growth,"S. cerevisiae deletion strains, locus YKR026C, strain gcn3, stronger effect = lower value",0.994
same,normalized growth,"S. cerevisiae deletion strains, locus YKR091W, strain srl3, stronger effect = lower value",1.01
same,normalized growth,"S. cerevisiae deletion strains, locus YLL001W, strain dnm1, stronger effect = lower value",0.996
same,normalized growth,"S. cerevisiae deletion strains, locus YLL026W, stronger effect = lower value",1.02
same,normalized growth,"S. cerevisiae deletion strains, locus YLL041C, strain sdh2, stronger effect = lower value",1.01
same,normalized growth,"S. cerevisiae deletion strains, locus YLR027C, strain aat2, stronger effect = lower value",1.01
same,normalized growth,"S. cerevisiae deletion strains, locus YLR039C, strain RIC1, stronger effect = lower value",1.18
same,normalized growth,"S. cerevisiae deletion strains, locus YLR058C, strain SHM2, stronger effect = lower value",1.03
same,normalized growth,"S. cerevisiae deletion strains, locus YLR102C, strain apc9, stronger effect = lower value",1.02
same,normalized growth,"S. cerevisiae deletion strains, locus YLR113W, strain HOG1, stronger effect = lower value",0.986
same,normalized growth,"S. cerevisiae deletion strains, locus YLR221C, strain rsa3, stronger effect = lower value",1.01
same,normalized growth,"S. cerevisiae deletion strains, locus YLR258W, strain gsy2, stronger effect = lower value",1.02
same,normalized growth,"S. cerevisiae deletion strains, locus YLR262C, strain YPT6 (second series), stronger effect = lower value",1
same,normalized growth,"S. cerevisiae deletion strains, locus YLR262C, strain YPT6, stronger effect = lower value",1.16
same,normalized growth,"S. cerevisiae deletion strains, locus YLR268W, strain sec22, stronger effect = lower value",1.05
same,normalized growth,"S. cerevisiae deletion strains, locus YLR320W, strain mms22, stronger effect = lower value",1.03
same,normalized growth,"S. cerevisiae deletion strains, locus YLR330W, strain CHS5, stronger effect = lower value",1.02
same,normalized growth,"S. cerevisiae deletion strains, locus YLR342W, strain FKS1 (second series), stronger effect = lower value",1.08
same,normalized growth,"S. cerevisiae deletion strains, locus YLR342W, strain FKS1, stronger effect = lower value",1.02
same,normalized growth,"S. cerevisiae deletion strains, locus YLR357W, strain rsc2, stronger effect = lower value",0.991
same,normalized growth,"S. cerevisiae deletion strains, locus YLR370C, strain arc18, stronger effect = lower value",1.03
same,normalized growth,"S. cerevisiae deletion strains, locus YLR371W, strain rom2, stronger effect = lower value",0.999
same,normalized growth,"S. cerevisiae deletion strains, locus YLR384C, strain iki3, stronger effect = lower value",1.01
same,normalized growth,"S. cerevisiae deletion strains, locus YLR418C, strain cdc73, stronger effect = lower value",1.09
same,normalized growth,"S. cerevisiae deletion strains, locus YML016C, strain PPZ1, stronger effect = lower value",1.01
same,normalized growth,"S. cerevisiae deletion strains, locus YML032C, strain rad52, stronger effect = lower value",1.03
same,normalized growth,"S. cerevisiae deletion strains, locus YML120C, strain ndi1, stronger effect = lower value",1.03
same,normalized growth,"S. cerevisiae deletion strains, locus YML124C, strain tub3, stronger effect = lower value",1.01
same,normalized growth,"S. cerevisiae deletion strains, locus YMR058W, strain fet3, stronger effect = lower value",1.02
same,normalized growth,"S. cerevisiae deletion strains, locus YMR078C, strain ctf18, stronger effect = lower value",1.02
same,normalized growth,"S. cerevisiae deletion strains, locus YMR125W, strain sto1, stronger effect = lower value",1.02
same,normalized growth,"S. cerevisiae deletion strains, locus YMR129W, stronger effect = lower value",1.03
same,normalized growth,"S. cerevisiae deletion strains, locus YMR205C, strain PFK2, stronger effect = lower value",1.04
same,normalized growth,"S. cerevisiae deletion strains, locus YMR223W, strain ubp8, stronger effect = lower value",1.03
same,normalized growth,"S. cerevisiae deletion strains, locus YMR231W, strain pep5, stronger effect = lower value",1.01
same,normalized growth,"S. cerevisiae deletion strains, locus YMR263W, strain SAP30, stronger effect = lower value",1.02
same,normalized growth,"S. cerevisiae deletion strains, locus YMR307W, strain GAS1, stronger effect = lower value",1.03
same,normalized growth,"S. cerevisiae deletion strains, locus YNL067W, strain RPL9B, stronger effect = lower value",1.03
same,normalized growth,"S. cerevisiae deletion strains, locus YNL071W, strain lat1, stronger effect = lower value",1.01
same,normalized growth,"S. cerevisiae deletion strains, locus YNL128W, strain TEP1, stronger effect = lower value",1.03
same,normalized growth,"S. cerevisiae deletion strains, locus YNL183C, strain NPR1, stronger effect = lower value",0.946
same,normalized growth,"S. cerevisiae deletion strains, locus YNL209W, strain ssb2, stronger effect = lower value",1.02
same,normalized growth,"S. cerevisiae deletion strains, locus YNL233W, strain BNI4, stronger effect = lower value",1.06
same,normalized growth,"S. cerevisiae deletion strains, locus YNL248C, strain rpa49, stronger effect = lower value",1.01
same,normalized growth,"S. cerevisiae deletion strains, locus YNL250W, strain rad50, stronger effect = lower value",1.03
same,normalized growth,"S. cerevisiae deletion strains, locus YNL271C, strain bni1, stronger effect = lower value",1.02
same,normalized growth,"S. cerevisiae deletion strains, locus YNL298W, strain CLA4, stronger effect = lower value",1.02
same,normalized growth,"S. cerevisiae deletion strains, locus YNL307C, strain MCK1, stronger effect = lower value",1.01
same,normalized growth,"S. cerevisiae deletion strains, locus YNL322C, strain KRE1 (second series), stronger effect = lower value",1.02
same,normalized growth,"S. cerevisiae deletion strains, locus YNR049C, strain mso1, stronger effect = lower value",1.02
same,normalized growth,"S. cerevisiae deletion strains, locus YNR052C, strain pop2, stronger effect = lower value",1.03
same,normalized growth,"S. cerevisiae deletion strains, locus YOL006C, strain TOP1, stronger effect = lower value",1.23
same,normalized growth,"S. cerevisiae deletion strains, locus YOL012C, strain htz1",1.32
same,normalized growth,"S. cerevisiae deletion strains, locus YOL147C, strain pex11, stronger effect = lower value",1
same,normalized growth,"S. cerevisiae deletion strains, locus YOR001W, strain rrp6, stronger effect = lower value",1
same,normalized growth,"S. cerevisiae deletion strains, locus YOR061W, strain CKA2, stronger effect = lower value",1.04
same,normalized growth,"S. cerevisiae deletion strains, locus YOR069W, strain VPS5, stronger effect = lower value",1.02
same,normalized growth,"S. cerevisiae deletion strains, locus YOR070C, strain gyp1, stronger effect = lower value",1.01
same,normalized growth,"S. cerevisiae deletion strains, locus YOR080W, strain dia2, stronger effect = lower value",1.02
same,normalized growth,"S. cerevisiae deletion strains, locus YOR083W, strain WHI5, stronger effect = lower value",1.01
same,normalized growth,"S. cerevisiae deletion strains, locus YOR106W, strain vam3, stronger effect = lower value",1
same,normalized growth,"S. cerevisiae deletion strains, locus YOR136W, strain idh2, stronger effect = lower value",1.02
same,normalized growth,"S. cerevisiae deletion strains, locus YOR144C, strain elg1, stronger effect = lower value",1.02
same,normalized growth,"S. cerevisiae deletion strains, locus YOR184W, strain ser1, stronger effect = lower value",1.06
same,normalized growth,"S. cerevisiae deletion strains, locus YOR231W, strain MKK1, stronger effect = lower value",1
same,normalized growth,"S. cerevisiae deletion strains, locus YOR265W, strain rbl2, stronger effect = lower value",1.01
same,normalized growth,"S. cerevisiae deletion strains, locus YOR270C, strain vph1, stronger effect = lower value",1.05
same,normalized growth,"S. cerevisiae deletion strains, locus YOR290C, strain snf2, stronger effect = lower value",0.981
same,normalized growth,"S. cerevisiae deletion strains, locus YOR316C, strain cot1, stronger effect = lower value",1.02
same,normalized growth,"S. cerevisiae deletion strains, locus YPL051W, strain arl3, stronger effect = lower value",1.01
same,normalized growth,"S. cerevisiae deletion strains, locus YPL055C, strain LGE1, stronger effect = lower value",1.08
same,normalized growth,"S. cerevisiae deletion strains, locus YPL078C, strain atp4, stronger effect = lower value",1
same,normalized growth,"S. cerevisiae deletion strains, locus YPL106C, strain sse1, stronger effect = lower value",1.02
same,normalized growth,"S. cerevisiae deletion strains, locus YPL240C, strain hsp82, stronger effect = lower value",1.03
same,normalized growth,"S. cerevisiae deletion strains, locus YPL256C, strain CLN2, stronger effect = lower value",1
same,normalized growth,"S. cerevisiae deletion strains, locus YPR119W, strain clb2, stronger effect = lower value",1.03
same,normalized growth,"S. cerevisiae deletion strains, locus YPR141C, strain kar3, stronger effect = lower value",1.02
same,normalized growth,"S. cerevisiae deletion strains, locus YPR163C, strain tif3, stronger effect = lower value",1.04
same,normalized growth,"S. cerevisiae deletion strains, locus YPR167C, strain met16, stronger effect = lower value",1.02
same,normalized growth,"S. cerevisiae deletion strains, strain wtn01, stronger effect = lower value",1.04
same,normalized growth,"S. cerevisiae strains, strain wild type, stronger effect = lower value",1.04
